High-throughput results as filed in PubChem.
A selection: hits, their analogues and other compounds. The true share with any hit is near 11%.
WT yeast gro inh – growth inhibition of WT yeast, mitochondrial fusion screen | inhibition, % at 10 µM | mitochondrial fusion phenotypic screen, WT strain | 190,000 compounds, 2.1% hits; in the data active = inhibition above about 58%; tested in S. cerevisiae
Insulin prom up – MIN6 insulin promoter up-regulation; z-score at 5 µM; 190,000 compounds, 0.3% hits; AID 1625; MIN6 insulin promoter-GFP reporter, high-content imaging; hits give high values;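 active = z-score above 3 at 5 µM with at least 500 cells counted in the well; inconclusive = wells under 500 cells, flagged as cytotoxic or low count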
Autophagy HCS – alters autophagy in cells; AID 463193; MEF GFP-LC3 puncta imaging; test concentration mostly 10 µM; calls only at 10 µM (by protocol); 190,000 compounds, 0.98% hits;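 active = percentage of spot-positive cells more than 3 SD above its plate mean, without a fluorescence outlier flag or 80% toxicity; inconclusive = no clear call, values can overlap the other calls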;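 also: spot-positive cell cutoff set from DMSO-treated cells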
INS promoter inh – TRM-6 insulin promoter activity inhibition | TRM-6 cells (human fetal islet line), insulin promoter-eGFP reporter, imaging; reporter expression induced with tamoxifen | inhibition, % at 2 µM | 130,000 compounds, 0.9% hits | AID 1273;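 active = inhibition above the mean plus 3 SD, with well images judged a real hit on visual review, cut at about 60% in these data, passing the limit was not always enough; inconclusive = inhibition over the cutoff but images rejected on review; inactive = inhibition not above the cutoff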
L major viab – inhibitors of Leishmania major promastigote growth; Leishmania major promastigotes, resazurin fluorescence viability; inhibition, % at 10 µM; 200,000 compounds, 9% hits; AID 1063; in the data active = inhibition above about 50%;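 also: promastigotes grown with compound for 44 hours at 28 °C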
* = called active by the depositor; i = inactive; ? = inconclusive; · = no result given; + = active, no number.

SMILES	WT yeast gro inh	Insulin prom up	Autophagy HCS	INS promoter inh	L major viab
Cc1nc2ccccc2n1CC(=O)N1CC(=O)Nc2ccccc21	24	-0.7	i	·	-5
Nc1nnc(SCC(=O)c2ccc([N+](=O)[O-])cc2)s1	0	-0.1	i	·	84*
Cn1nnc(NC(=S)NC(=O)c2ccc(-c3ccc(Br)cc3)o2)n1	59*	-1.1	i	·	-1
CCCc1c(C(=O)Nc2cc(C)on2)cnn1-c1ccccc1	·	1.2	·	·	·
Cc1nc2sc(C(c3ccc(Cl)cc3)N3CCN(CCO)CC3)c(O)n2n1 (centres undefined)	6	-0.24	·	·	·
CCCc1ccc(C(=O)/C=C/N(C)C)cc1	1	-1	i	·	-5
O=C(c1ccc(Cn2c(=O)[nH]c3ccsc3c2=O)cc1)N1CCN(c2ccccc2)CC1	-5	-0.36	i	67	8
CCOc1ccccc1NC(=O)CCCN1C(=S)NC(C)(C)CC1C (centres undefined)	-9	-0.65	i	24	52*
C/C(=N\NC(=S)Nc1ccccc1C)c1ccc(O)cc1	2	-0.52	i	·	0
CCCN1CCC(=NNc2ccc(C(=O)O)cc2)CC1	4	-0.17	i	·	90*
CNc1nc(N)c(C(=O)C23CC4CC(CC(C4)C2)C3)s1	-13	0.42	i	·	100*
Cc1cc(N2CCN(c3ccccc3Cl)CC2)n2cc(-c3ccccc3)nc2n1	74*	-0.01	i	23	49
CCOc1ccc(NC(=O)C2CCC(C)(C(=O)O)C2(C)C)cc1 (centres undefined)	-11	3.6*	i	·	1
COCCN(C(=S)Nc1cc(C)cc(C)c1)C(C)c1ccco1 (centres undefined)	61*	-0.09	i	·	11
COc1ccc(/C=C/c2nc(N)nc(-c3ccccc3O)n2)cc1OC	28	-2	i	36	93*
Cc1ccc(NC(=O)Nc2ccc(S(N)(=O)=O)cc2)cc1	-2	·	i	·	0
CC(C)(C)SCCNC(=O)CN(c1ccccc1)S(=O)(=O)c1ccc(F)cc1	-3	0.11	i	·	-1
CSc1ccc(CN2CCN(CC=C(C)C)C(CCO)C2)cc1 (centres undefined)	8	0.02	i	·	65*
COCCN=c1scc(-c2ccco2)n1/N=C/c1ccc(O)c(O)c1O	-5	0.85	i	·	4
S=C(NCc1ccco1)N1CCN(C/C=C/c2ccccc2)CC1	8	0.18	i	·	77*
COc1ccc(-c2cc(C(=O)N/N=C/c3ccc4c(c3)OCO4)c3ccccc3n2)c(OC)c1	9	-0.76	i	0	77*
COc1cc(CN2CCN(Cc3ccc([N+](=O)[O-])cc3)CC2)c([N+](=O)[O-])cc1OC	14	-0.58	i	·	68*
O=C(COC(=O)C1=COCCO1)Nc1ccc(OC(F)F)cc1	-2	-0.08	i	50	-3
Nc1nnc(-c2cc3ccccc3oc2=O)s1	-4	1.2	i	74	14
CCNC(=S)N/N=C1\C(=O)c2cccc3cccc1c23	16	0.23	i	19	11
SMILES	WT yeast gro inh	Insulin prom up	Autophagy HCS	INS promoter inh	L major viab
c1ccc(-c2noc(-c3cccc4ccccc34)n2)cc1	67*	0.16	i	·	-7
Cc1ccc(C)c(/C=N/Nc2nc3ccccc3c(=O)n2O)c1	·	-0.7	·	·	·
C/C(=N\Nc1ccc([N+](=O)[O-])cc1[N+](=O)[O-])C(C)C(C)C (centres undefined)	56	-0.66	i	·	7
CCc1ccccc1NC(=O)CN(C)C(=O)CSc1nnc(Nc2cccc(C)c2)s1	17	0.18	i	-56	-2
Clc1ccc(NNc2ccnc3cc(Cl)ccc23)cc1	-9	-0.34	i	-27	5
O=C(CCC1CCCN(Cc2ccncc2)C1)NCc1ccc(F)c(F)c1 (centres undefined)	4	-0.47	i	·	92*
COc1cccc(NC(=O)NC(C)C2CC3CCC2C3)c1 (centres undefined)	11	-0.5	i	·	18
O=C(Cc1ccc(Cl)cc1)Nc1ccc(Br)cc1	3	-0.09	i	·	-7
COC(=O)c1ccc(OC(=O)c2cccnc2)cc1	-6	0.43	i	-43	-10
COc1ccccc1N(C)S(=O)(=O)c1ccc(C(=O)OCC(=O)NCc2cccs2)cc1	·	0.22	·	·	·
Cc1cc(C)nc(SCc2ccc(C(=O)NNC(=O)Nc3cccc(Cl)c3)cc2)n1	22	0.02	i	-25	-7
CC(NC(=O)C12CC3(C)CC(C)(CC(C)(C3)C1)C2)C(=O)O (centres undefined)	-6	0.27	i	71*	0
Cc1ccc(CN2CCC(c3nc4ccc(Cl)cc4[nH]3)CC2)cc1	1	-0.14	i	0	92*
C/C(=N\NC(=O)C1(C)CC1(Br)Br)c1ccc(NC(=O)C2CCC2)cc1 (centres undefined)	5	-1.2	i	-25	8
Cc1cccc2c1NC(=O)/C2=C\C(=O)c1cccs1	37	·	i	67*	100*
Cc1cccc(N2C(=O)C(Oc3ccc(Cl)cc3Cl)C2C(=O)O)c1C (centres undefined)	7	0.06	i	-40	-6
CCn1nnnc1SCC(=O)Nc1ccc(OC)cc1	-4	0.38	i	-462	1
O=C(Nc1ccc(Br)cc1)Nc1ccccc1Cl	·	-0.49	·	·	·
COc1cc(SC)ccc1C(=O)Nc1c(C)cccc1C	12	·	i	-54	27
Clc1cccc(CSC2=NCCCN2)c1	0	-0.32	i	-217	60*
Cc1cc(NCCCN2CCOCC2)n2nc(C)c(-c3ccc(F)cc3)c2n1	21	0.29	i	·	91*
Cc1cc(F)ccc1S(=O)(=O)N1CCCOC1CNC(=O)C(=O)NCCc1c[nH]c2ccccc12 (centres undefined)	-13	0.56	i	-69	33
COc1ccc(OC)c(C(c2nnnn2C2CCCC2)N2CCN(c3ccc(F)cc3)CC2)c1 (centres undefined)	20	-0.96	i	·	92*
CCOC(=O)c1[nH]c2ccccc2c1NC(=O)CCN1CC(C)OC(C)C1 (centres undefined)	-15	-0.33	i	5	-3
N#C/C(=C\c1ccc(Sc2ccc(Cl)cc2)o1)c1nc2ccccc2[nH]1	52	0.29	i	-88	60*
COc1ccc(-n2c(SCc3ccc(C#N)cc3)nnc2-c2ccccn2)cc1	7	-0.41	i	45	-5
C#CCOCCOCCOCCNc1nc(N2CCN(C(=O)C([C@@H](C)CC)n3cc(C(N)Cc4ccc(O)cc4)nn3)CC2)nc(N2CCN(C(=O)[C@H](CCC(=O)O)n3cc(C(N)CO)nn3)CC2)n1 (some centres undefined)	0	-0.6	i	·	-5
CCOC(=O)c1sc2cc([N+](=O)[O-])cc(SCCO)c2c1N	7	0.25	+	-50	48
O=C1Cc2ccccc2Sc2cc(OCCCN3CCCCC3)ccc21	16	-0.53	i	6	100*
